Only some compounds are listed: those with a hit (about 21% of all), similar ones and a draw of the others.
NS1 function inh: inhibitors of influenza NS1 protein function | Potency, µM (series often up to 46.1 µM), without a hit: at the top dose activity, positive = more growth | 0.4% of 270,000 active; calls by dose curve; note: potency is the fitted concentration of half-maximal effect; actives are rising curves; nearly all actives have a fitted effect of over 50% in size
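Recovery from NS1-induced slow growth read by OD600 in budding yeast switched to galactose assay medium (pH 6.0, -URA) at 1:100 dilution. Compound 23 nl per well; the matching strain lacking NS1 serves as control.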
Pf growth 48h: P. falciparum growth inhibition at 48 hours (one generation); P. falciparum luciferase growth in erythrocytes, 48 h; AID 504832; 5.9% of 310,000 active; Potency, µM (top dose mostly 28.7 µM), without a hit: at the highest dose activity change, negative = inhibition, usual class: inhibitors; note: potency is the fitted concentration of half-maximal effect; % is set by controls: 0 for no effect and ±100 for the full control effect
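Cell-based growth assay: transgenic P. falciparum expressing firefly luciferase, cultured in red cells within RPMI 1640 containing 0.5% w/v Albumax, 24 mM bicarbonate and gentamycin. A drop in luciferase activity indicates inhibition.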
CHX counter: affects cycloheximide protein synthesis inhibition readout, counter-screen | 12% of 300,000 active | max response, % | cell reporter, cycloheximide protein synthesis inhibition counterscreen; in the data active = max response mostly above about 13%, no sharp cut-off; inactive = mostly below about 14%; note: read at 38.3 µM for the half of the compounds with a filed dose; 0% is about no effect
Shiga toxin inh: blocks Shiga toxin action in Vero cells | inhibition, % at 38.7 µM | AID 2315 | 9.2% of 290,000 active | Vero cells, Shiga toxin protein synthesis inhibition reporter; in the data active = inhibition mostly above about 28%, no sharp cut-off; inactive = mostly below about 43%; note: 0% is about no effect
Pf growth 96h: P. falciparum growth inhibition at 96 hours; P. falciparum luciferase reporter growth, 96 h; Potency, µM (titrated, usually from 28.7 µM), without a hit: at the top dose activity change, negative = inhibition, usual class: inhibitors; 6.9% of 320,000 active; AID 504834; note: potency is the fitted concentration of half-maximal effect; % is set by controls: 0 for no effect and ±100 for the full control effect
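Plates of compound plus infected erythrocytes (2% hematocrit, 0.05% parasitemia final) incubate 96 hours, 37 C, 5% CO2. Detection reagent added; reduced luminescence from the parasites' luciferase reporter flags inhibition.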
Giardia FBPA inh: blocks Giardia fructose-bisphosphate aldolase activity; AID 2451; 0.71% of 290,000 active; A8B2U2; Potency, µM (highest dose often 59.6 µM), inactives show at the highest dose activity, negative = inhibition, actives largely listed as inhibitors; purified Giardia FBPA; note: potency is the fitted concentration of half-maximal effect; % is set by controls: 0 for no effect and ±100 for the full control effect; nearly all actives have a fitted effect of over 55% in size
Target sequence (A8B2U2 whole entry, looked up): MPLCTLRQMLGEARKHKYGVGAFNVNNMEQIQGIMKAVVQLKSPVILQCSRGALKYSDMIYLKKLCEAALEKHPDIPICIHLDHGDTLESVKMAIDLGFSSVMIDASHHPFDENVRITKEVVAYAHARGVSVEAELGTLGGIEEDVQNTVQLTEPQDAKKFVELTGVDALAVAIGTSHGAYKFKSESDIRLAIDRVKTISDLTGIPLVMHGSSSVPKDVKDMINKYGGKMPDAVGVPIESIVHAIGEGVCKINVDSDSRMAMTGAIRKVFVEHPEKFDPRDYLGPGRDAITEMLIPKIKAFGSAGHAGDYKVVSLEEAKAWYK
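40 nM FBPA preincubated 10 min at RT with compound (up to 57.5 uM final), then substrate plus GAPDH/TPI/NAD/arsenate coupling and diaphorase/resazurin added. Fluorescence read after 20 min at RT, 525/598 nm.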
* = called active by the depositor; i = inactive; ? = inconclusive; / = not tested or not shown; [ ] = dose if it differs, or a comment. Unless noted, calls come from the whole dose curve; as a rule, active = well fitted curve in the direction sought with a large enough effect; inconclusive = small, poorly fitted or top-dose-only effect, or another doubt; inactive = no such curve, though single readings can be large; an effect the other way counts as inactive or inconclusive.

SMILES | NS1 function inh | Pf growth 48h | CHX counter | Shiga toxin inh | Pf growth 96h | Giardia FBPA inh
CSCC[C@H](NC(=O)N1CCn2c1nc1ccccc12)C(=O)N1CCCCC1 | -17.8% | -16.8% | 0.6 | 16.4 | 6.7% | 1.2%
CCOc1ccc(CN(C)C(=O)c2cc(S(=O)(=O)N3CCCC3)ccc2C)cc1 | / | 11.7µM* | / | / | ? | /
COc1ccc(C2/C=C\CN(C(=O)C3CCCCC3)C(C)C(=O)N2Cc2ccc(F)cc2)cc1 (stereo not drawn) | / | / | -9.8 | -3.2 | / | -0.3%
COc1ccc(C(=O)Nc2cccc(C(=O)N3CCCCC3)c2)cc1 | 4.7% | ? | 12.9 | 32.6 | ? | /
CCCCNC(=S)N/N=C/c1cc(C)ccc1C | -2.9% | ? | -2.2 | -3.9 | ? | 4.0%
C/C(=N\Nc1nc2ccccc2[nH]1)c1ccc([N+](=O)[O-])cc1 | ? | 0.185µM* | 6.7 | -7.7 | 0.0657µM* | 0.3%
COc1ccc(OC)c(S(=O)(=O)N2CCC3(CC2)OCCN3S(=O)(=O)c2cccs2)c1 | / | ? | / | / | 10.4µM* | /
Cc1cc(C)c(NC(=O)Nc2ccccc2)c(Cl)c1 | 13.6% | 9.2% | 7.0 | 22.8 | 26.1% | -0.4%
NCCCCCCNS(=O)(=O)c1ccc2c(Cl)cccc2c1 | / | / | / | / | / | 0.0%
CCC(C)N1C(=O)/C(=C/c2c(NCCCOC(C)C)nc3c(C)cccn3c2=O)SC1=S (stereo not drawn) | -2.9% | 1.17µM* | -3.2 | 9.8 | ? | -6.1%
Cc1ccccc1C(=O)c1cccn1CC(=O)NCc1ccc(F)cc1 | 4.0% | 14.2% | 19.5 | 21.2 | 3.4% | /
COc1ccc(N(C(=O)Cn2nnc3ccccc32)C2(C(=O)NC3CCCC3)CCCCC2)cc1 | 8.0% | 13.1µM* | -3.5 | -11.3 | 13.1µM* | 1.1%
O=C(COC(=O)c1ccc(Br)o1)c1ccc(S(=O)(=O)N2CCCCC2)cc1 | / | 11.9% | / | / | ? | /
Cc1ccc(C(=O)NC2CC2)cc1S(=O)(=O)N1CCOCC1 | / | ? | / | / | -78.3% | /
COc1cccc(NC(=O)Nc2c(C)n(C)n(-c3ccccc3)c2=O)c1 | ? | 7.8% | -3.6 | -4.3 | 14.8% | -0.8%
Cn1cccc1CNC(=O)Nc1ccc(Cl)c(Cl)c1 | -2.2% | 175.7% | 36.6* | 85.6 | 0.0% | -0.6%
COc1ccc(CCNS(=O)(=O)c2cc(C(=O)O)c(Cl)cc2Cl)cc1 | 5.2% | -30.6%[1.15 µM] | -6.1 | 6.2 | -40.0%[1.15 µM] | 8.3%
Cc1ccc(Nc2c(N)c(=O)oc3ccccc23)cc1 | -3.5% | ? | 21.9* | 57.1* | -23.1% | 1.3%
O=C(CCCCn1c(=O)c2ccccc2n(Cc2ccccc2)c1=O)NC1CCN(Cc2ccccc2)CC1 | / | 5.86µM* | -2.1 | -6.3 | -10.1% | 1.4%
CC(=O)OC[C@H]1O[C@@H](O/N=C\[C@@H](C)[C@H](OCc2ccccc2)C(C)C)[C@H](OC(C)=O)[C@@H](OC(C)=O)[C@H]1OC(C)=O | / | / | / | / | / | -2.2%[12.9 µM]
Cc1c(NC(=O)c2cc3ccccc3o2)c(=O)n(-c2ccccc2)n1C | 12.7% | 6.5% | -3.1 | 3.1 | ? | -6.8%
Cc1cc2c(cc1C)N(CC(=O)N1CCCC1)C(=O)CC(c1ccccc1)=N2 | -3.0% | / | 32.8* | 56.1* | / | 20.2%
COc1ccc(C2CC(c3ccc(F)cc3)n3nc(NC(=O)c4ccco4)nc3N2)cc1 (stereo not drawn) | 6.2% | 5.4% | -1.9 | 9.7 | -19.7% | -26.0%
Cc1cccc(NC(=O)c2ccc(N3CCOCC3)c([N+](=O)[O-])c2)n1 | 0.9% | 54.3% | 38.2* | 72.3* | 0.0% | -17.7%
O=C(COC(=O)c1ccc(Cl)nc1)Nc1nnc(-c2ccccc2)o1 | / | -2.7% | / | / | ? | /
SMILES | NS1 function inh | Pf growth 48h | CHX counter | Shiga toxin inh | Pf growth 96h | Giardia FBPA inh
Cn1cccc1/C=N/NC(=O)c1cc2ccccc2cc1O | -13.1% | ? | 21.3* | 66.5* | 0.0% | ?
Cc1[nH]c(=S)c(C#N)c2c1CCCC2 | / | 17.3% | -4.7 | -5.7 | ? | 10.7%
COc1cccc(NC(=O)Nc2ccccc2C(N)=O)c1 | / | 8.6% | 27.2* | 34.8 | 110.6% | -2.4%
CC(C)[C@H](NS(=O)(=O)c1ccc2c(c1)OCCO2)C(=O)OCC(=O)Nc1cc(Cl)ccc1Cl | -15.8% | 0.3% | -2.6 | -7.2 | 25.6% | -1.4%
CS(=O)(=O)Nc1cccc(C2=NN(S(=O)(=O)c3ccc(F)cc3)C(c3cccs3)C2)c1 (stereo not drawn) | ? | -13.7% | -1.6 | -8.8 | ? | 0.1%
CN1CCN(NC(=O)Nc2ccc(Br)cc2Cl)CC1 | 0.8% | -21.6% | 16.1* | 38.1 | 46.5% | 12.3%
O=C(CN(c1ccc(F)cc1)S(=O)(=O)c1ccccc1)NC1CCCCCC1 | 10.3% | ? | -2.0 | -33.5 | ? | /
Cc1cc(C(=O)CCC(=O)NCC2COc3ccccc3O2)c(C)s1 (stereo not drawn) | / | ? | / | / | 17.7% | /
O=C(NCc1ccco1)c1ccc2c(=O)n(Cc3ccco3)c(SCC(=O)N3CCCC3)nc2c1 | 6.4% | ? | 32.7* | 38.9* | 52.0% | 0.2%
CSc1ncc(C(=O)Nc2cccc(Cl)c2)c(C)n1 | -30.8% | 20.8% | 7.0 | 19.9 | -10.1% | 1.7%
CC(CCc1ccccc1)NC(=O)COc1ccc(S(=O)(=O)N2CCOCC2)cc1[N+](=O)[O-] (stereo not drawn) | -8.7% | ? | 3.1 | -7.4 | ? | -0.5%
O=C(COc1ccccc1)N/N=C/c1sc(=O)n(Cc2cccc(C(=O)O)c2)c1Cl | 15.7% | ? | -1.8 | -5.6 | ? | 9.4%
CCc1ccccc1NC(=O)Nc1ccc(F)cc1F | / | -11.3% | -1.3 | 1.7 | ? | 2.9%
Cc1cc(C(=O)Nc2c(F)cc(F)cc2Br)no1 | -50.1% | 21.6% | 13.6* | 25.9 | -1.6% | 0.2%
O=C(O)CC1CCCC(c2ccccc2)C1=O (stereo not drawn) | -7.7% | -5.6% | 1.2 | -1.8 | 13.1µM* | 0.3%
O=C(COCc1cc(-c2ccc3c(c2)OCO3)on1)Nc1cccnc1Cl | -10.5% | 43.3% | 25.3* | 29.4 | ? | /
O=C(Nc1cccc(Cl)c1)N(CCCN1CCOCC1)Cc1ccccc1F | -53.5% | -26.1% | 6.4 | -1.3 | 2.08µM* | 11.2%
CC(C)OC(=O)c1ccc(NC(=O)c2cccc(-n3cnnn3)c2)cc1 | / | 11.7µM* | / | / | ? | /
COc1ccccc1NC(=O)C/C(C)=N/NC(=O)c1ccccn1 | -8.3% | 23.6% | 33.4* | 63.2* | 26.7% | 12.1%
COc1nc(Nc2cccc([N+](=O)[O-])c2)nc(OC)n1 | / | -17.3% | 0.8 | -4.6 | -6.1% | 3.4%
Cc1noc(C)c1COc1cccc(C(=O)Nc2ccc(C#N)cc2)c1 | -39.9% | ? | -0.8 | -8.6 | 0.0% | 1.1%
COc1cc(NC(=O)c2ccc(Br)o2)c(C(=O)O)cc1OC | -9.0% | -16.6% | -3.0 | -1.9 | 3.3% | -17.8%
CCN(CC)CCNC(=O)c1cccc(NC(=O)C(=O)c2ccccc2NC(C)=O)c1 | / | ? | -7.2 | 10.9 | 0.0% | 4.3%
O=C(Nc1ccc(OC(F)(F)F)cc1)c1cccc(-n2cnnn2)c1 | / | ? | / | / | 10.4µM* | /
CCN(Cc1ccccc1)C(=O)Cc1c[nH]c2ccccc12 | -1.0% | ? | 5.8 | -2.2 | ? | 1.8%
C=CCN(CC=C)c1nc2ccccc2nc1C(C#N)C(=O)OCCOC (stereo not drawn) | -55.9% | 10.4µM* | 1.7 | -7.1 | 6.57µM* | -21.6%
Cc1cc(NC(=O)CN2C(=O)NC3(CCCCC3)C2=O)ccc1N1CCCC1 | / | ? | / | / | -2.9% | /
CN1CCN(S(=O)(=O)c2cccc(C(=O)Nc3sc4c(c3-c3nc5ccccc5[nH]3)CCCC4)c2)CC1 | ? | 2.94µM* | 15.6 | 27.1 | 3.29µM* | -1.1%
